# Assay results from PubChem BioAssay AID504332 (National Center for Advancing Translational Sciences (NCATS), 2011).
# Screen size: about 350,000 compounds; about 31,000 (8.9%) were called active. Another 15% or so got no clear call; they are omitted. The call rests on the fitted dose curve; in most records, active means well fitted inhibition curve with a large enough effect; inconclusive means small, poorly fitted or top-dose-only effect; inactive means no such curve, though single readings can be large or run the other way. The list comes from a sample in which actives are over-represented; it also holds similar structures and randomly drawn compounds.
# Biological target: Histone-lysine N-methyltransferase EHMT2 (Homo sapiens) (UniProt Q96KQ7)
# Sequence (Q96KQ7 913-1193 limits assumed): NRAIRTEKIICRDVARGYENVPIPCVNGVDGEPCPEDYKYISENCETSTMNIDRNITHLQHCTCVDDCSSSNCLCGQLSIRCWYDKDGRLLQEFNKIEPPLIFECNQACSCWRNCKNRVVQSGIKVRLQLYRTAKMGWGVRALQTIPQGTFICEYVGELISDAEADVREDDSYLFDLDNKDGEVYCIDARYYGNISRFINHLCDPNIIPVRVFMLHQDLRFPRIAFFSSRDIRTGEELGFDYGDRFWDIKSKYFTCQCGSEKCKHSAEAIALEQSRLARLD
# Assay: qHTS Assay for Inhibitors of Histone Lysine Methyltransferase G9a; further: nearly all actives have a fitted effect of over 75% in size
# Conditions: G9a H3K9 monomethylation, AlphaScreen, 2 h; series mostly up to 59 µM; activity, negative = inhibition: at the top concentration
# Procedure, shortened: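 Chemiluminescent proximity detection of H3K9 monomethylation, read after 10 min bead incubation in the dark. Reaction: 20 nM G9a, 500 nM biotin-H3K9 peptide, 20 uM SAM cofactor, 2 h, room temperature, following 15 min enzyme-compound preincubation.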
# On the % scale 0 is the no-effect control and ±100 the full control effect; potency means the concentration at half of the fitted maximal effect.
SMILES,"activity, negative = inhibition",Potency
CC(C)(C)c1ccc(Oc2ccc(N)cc2)cc1,,50.1 µM (active)
CCC(C)(C)NC(=O)C(c1ccc(OC)cc1)N(C(=O)CCC(=O)Nc1cc(C)on1)c1ccc(OC)cc1OC (configuration not stated),-5.95% [at 102 µM] (inactive),
Cc1cccc(N2C(=O)SC(N(CC(=O)O)c3cccc(C)c3)C2=O)c1 (configuration not stated),-87.4% [at 102 µM] (inactive),
N#Cc1cccc(CSc2ncnc(N)n2)c1,-30.5% [at 2.33 µM] (inactive),
Cc1ccc(-n2ccc(=O)c(C(=O)O)n2)cc1,-6.92% (inactive),
CCc1cccc(C)c1NC(=O)CSc1nnc(-c2ccco2)n1N,11.7% [at 0.501 µM] (inactive),
COC(=O)Cc1ccc(OC(=O)C2CCN(S(=O)(=O)c3ccc(OC)c(OC)c3)CC2)cc1,13.8% [at 12.7 µM] (inactive),
Cc1ccc(C)n1C(Cc1ccccc1)C(=O)O (configuration not stated),,35.5 µM (active)
COc1ccc(C2NC(=S)NC3=C2CCc2ccccc23)cc1OC (configuration not stated),,0.631 µM (active)
CC(C(=O)N1CCN(c2ccccc2F)CC1)c1ccc([N+](=O)[O-])cc1 (configuration not stated),13.1% [at 0.501 µM] (inactive),
Cc1ccc(/C=C/C(=O)OCC(=O)NCc2ccc(Cl)cc2)o1,-2.38% [at 2.33 µM] (inactive),
O=C(CN1CCN(CC(=O)Nc2ccc3c(c2)OCO3)CC1)Nc1ccc(F)cc1,-4.1% [at 2.33 µM] (inactive),
CN(CCc1ccccn1)C(=O)c1ccc(OC2CCN(Cc3ccccn3)CC2)cc1,24.7% [at 0.501 µM] (inactive),
COc1cc(NC(=S)NCc2ccc(S(N)(=O)=O)cc2)cc(OC)c1,,17.8 µM (active)
O=C(NC1CC(=O)N(c2ccccc2)C1)c1ccco1 (configuration not stated),-2.6% (inactive),
Cc1ccc(C)c(OCCC(=O)OCC(=O)c2ccc3c(c2)NC(=O)CO3)c1,6.89% [at 12.7 µM] (inactive),
COc1ccccc1-n1c(-c2ccc(C)cc2)cn2c3c(=O)n(C)c(=O)n(C)c3nc12,-26.8% (inactive),
Cc1cc(Oc2ccc(Cl)cc2)nc(SCC(=O)c2ccccc2)n1,16.6% (inactive),
Cn1c(C(=O)Nc2cccc(C(F)(F)F)c2)cc2c(=O)n3ccccc3nc21,-32.2% (inactive),
O=C1c2ccccc2C(=O)c2c1cccc2N1CCN(Cc2ccccc2)CC1,,10 µM (active)
COc1ccc(C(=O)NC(=S)Nc2ccc(N3CCCC3)cc2)cc1OC,,3.98 µM (active)
COc1ccc(OC)c(-n2cc3c(=O)n(C)c(=O)n(C)c3c2)c1,,50.1 µM (active)
CCn1c2ccccc2c2cc(NC(=O)COc3ccc(C)cc3C)ccc21,-36% (inactive),

SMILES,"activity, negative = inhibition",Potency
O=C1/C(=C/c2coc3ccc(O)cc3c2=O)SC(=S)N1c1ccccc1,-31.3% [at 12.7 µM] (inactive),
CC(C)(COC(=O)Nc1ccccc1)COC(=O)Nc1ccccc1,-24.1% [at 2.33 µM] (inactive),
CCc1nnc(NC(=O)/C=C/c2ccc(C)o2)s1,-7.08% (inactive),
CCc1ccc(-n2nc(C)c3c(C)cc(=O)n(CC(=O)Nc4ccc(F)cc4C)c32)cc1,13.4% (inactive),
O=C(c1cc2ccccc2o1)N1CCN(S(=O)(=O)c2ccc(Cl)s2)CC1,0.973% [at 2.33 µM] (inactive),
CCOC(=O)C1=C(C)Nc2sc(C(=O)c3ccc(Br)cc3)c(N)c2C1c1ccc(C(=O)OC)cc1 (configuration not stated),0.599% [at 12.7 µM] (inactive),
COc1ccc(NC(=S)N2CCCC(CO)C2)c(OC)c1 (configuration not stated),-13.8% [at 102 µM] (inactive),
COc1ccc(CCNC(=O)c2ccc(-n3c(C)cc4c3CCCC4)cc2)cc1OC,-40.5% (inactive),
CCc1c(C)sc(NC(=O)c2cccs2)c1C(N)=O,,11.2 µM (active)
CCOc1ccc(CCNC(=O)COC(=O)c2ccc(F)c(S(=O)(=O)N3CCOCC3)c2)cc1OCC,-4.3% [at 0.501 µM] (inactive),
Cc1nc2sc(C)c(C)n2c(=O)c1S(=O)(=O)NCCc1ccc(Cl)cc1,-7.89% (inactive),
COc1cc(C2C(C(=O)c3ccco3)=C(O)C(=O)N2c2cc(C)on2)ccc1OCc1ccccc1 (configuration not stated),-10.4% [at 102 µM] (inactive),
Cc1ccc(CNC(=O)CCc2c(C)nc3nc(CNC(=O)OC(C)(C)C)nn3c2C)cc1,-2.86% (inactive),
CCCCC/C=C/C1=CC(=O)C[C@H](c2ccc(Cl)cc2)C1,8.79% [at 0.501 µM] (inactive),
O=C(CSc1nc(Nc2ccc(F)c(F)c2)c2ccccc2n1)c1ccc(Cl)cc1,3.17% (inactive),
Cc1ccc2nc(COc3cccc(NC(=O)c4cccc(Cl)c4)c3)cc(=O)n2c1,15.9% (inactive),
O=Cc1c(Nc2ccccc2Cl)nc2ccccn2c1=O,5.69% [at 0.501 µM] (inactive),
Cn1c(SCC(=O)N2CCOCC2)nnc1-c1ccc2ncccc2c1,-12.7% (inactive),
CCOC(=O)c1c(C)[nH]c(C)c1S(=O)(=O)N(C)CC(=O)N1CCN(c2ccccc2)CC1,-6.97% (inactive),
COc1cccc(OCc2nnc3n2N=C(c2ccccc2)C(CC(=O)O)S3)c1 (configuration not stated),,44.7 µM (active)
O=C(Cn1cc(C(F)(F)F)ccc1=O)N/N=C/c1ccc(Cl)cc1Cl,1.22% (inactive),
Cc1c(C(=O)NCc2ccccc2Br)oc2ccc3c(c12)C(=O)CC(C)(C)O3,-3.36% (inactive),
Cc1ccc(C)c(NC(=S)NCC(c2cccnc2)N2CCOCC2)c1 (configuration not stated),2.92% [at 102 µM] (inactive),

SMILES,"activity, negative = inhibition",Potency
CCN(CC)S(=O)(=O)c1ccc2c(c1)N(CC(=O)NCC(C)c1ccccc1)C(=O)CO2 (configuration not stated),-7.99% (inactive),
CSc1nc(-c2ccccc2Cl)nc2c1Cc1c(CO)cnc(C)c1O2,-46.3% (inactive),
FC(F)Oc1ccc(NC(=S)NCc2ccco2)cc1Cl,,50.1 µM (active)
N#CCC(=O)Nc1ccc(C(=O)OCC(=O)Nc2sc3c(c2C#N)CCCC3)cc1,,50.1 µM (active)
COc1ccc(NC(=O)c2ccco2)cc1NC(=O)COc1ccc(C)c(C)c1,-5.49% (inactive),
CCCCn1c(N)c(N(CCC(C)C)C(=O)COC(=O)c2ccc(CC)cc2)c(=O)[nH]c1=O,-39.5% [at 102 µM] (inactive),
Cc1ccc(-n2nc3cc(Cl)c(NC(=O)c4ccco4)cc3n2)cc1,-40.1% (inactive),
CCCC(=O)N=c1sc2cccc(F)c2n1C,,44.7 µM (active)
CCc1nnc(NC(=O)c2c(O)c3c([nH]c2=O)CCCC3)s1,27.8% (inactive),
CN(Cc1ccccc1)c1ncnc2onc(-c3ccc(F)cc3)c12,6.18% (inactive),
COc1cc2ccccc2cc1C(=O)N1CCOCC1,-27.4% [at 102 µM] (inactive),
CC(C)C(=O)Nc1nnc(SCC(=O)N2C(C)CCCC2C)s1 (configuration not stated),,79.4 µM (active)
CCOc1ccc(N(CC)S(=O)(=O)N2CCCC(C(=O)NCc3ccc(Cl)cc3)C2)cc1 (configuration not stated),3.08% (inactive),
COc1ccc(Cl)cc1NC(=O)CCn1c(=O)c2cccn2c2ccccc21,-4.8% (inactive),
COc1ccc(N2C(=O)c3cccc4cccc(c34)C2=O)nn1,-3.86% [at 12.7 µM] (inactive),
COC(=O)C1=CO[C@@H](O[C@@H]2O[C@H](CO)[C@@H](O)[C@H](O)[C@H]2O)C2C1C[C@H](O)[C@@H]2C (some centres not stated),1.46% [at 2.33 µM] (inactive),
COc1cc(NC(=O)COC(=O)CSc2ccc3ccccc3c2)c(C)cc1[N+](=O)[O-],-14.8% (inactive),
CN=c1scc(-c2cc(OC)ccc2OC)n1/N=C/c1c(C)[nH]c2ccccc12,,12.6 µM (active)
COc1ccccc1NC(=O)COC(=O)c1ccccc1SCC(=O)N1CCCC1,-3.4% (inactive),
O=C(NCC(c1cccs1)N1CCOCC1)c1cc(Cl)ccc1[N+](=O)[O-] (configuration not stated),3.96% [at 0.501 µM] (inactive),
COc1cccc(N2CCN(CC(=O)Nc3ccnn3C3CCCC3)CC2)c1,3.38% [at 12.7 µM] (inactive),
CCCCn1c(N)c(N(CCOC)C(=O)c2cccc(S(=O)(=O)N3CCCCC3)c2)c(=O)[nH]c1=O,,50.1 µM (active)
CN(Cc1ccccc1F)C(=O)C(Cc1ccccc1)NC(=O)c1ccccc1 (configuration not stated),8.33% [at 102 µM] (inactive),

SMILES,"activity, negative = inhibition",Potency
COc1ccccc1-c1sc2ccccc2c1-c1ccc(Br)nc1,-0.161% [at 0.501 µM] (inactive),
c1cnc(Nc2nc(-c3ccc4ccccc4c3)cs2)nc1,27.1% [at 12.7 µM] (inactive),
Cc1oc2ncnc(N3CCCCC3)c2c1C(=O)N1CCN(c2cccc(Cl)c2)CC1,-29.8% (inactive),
COc1cccc(CNC(=O)c2ccc3c(c2)N(Cc2ccc(C(F)(F)F)cc2)C(=O)c2ccccc2S3)c1OC,-7.77% (inactive),
CCC(=O)c1ccc(OCC(=O)OCC(=O)N2CCc3ccccc3C2)cc1,-11.3% [at 2.33 µM] (inactive),
CC1CC(C)(C)CC2(C1)NC(=O)N(CC(=O)Nc1nccs1)C2=O (configuration not stated),13.6% [at 0.501 µM] (inactive),
CCOC(=O)N1CCN(C(=O)Cn2cnc3ccccc3c2=O)CC1,1.87% [at 12.7 µM] (inactive),
O=C(Cc1ccc(S(=O)(=O)N2CCOCC2)s1)N1CCN(c2ccc(C(F)(F)F)cc2[N+](=O)[O-])CC1,5.52% [at 0.501 µM] (inactive),
Cc1ccc(CNS(=O)(=O)CCNC(=O)c2ccccc2)cc1,0.106% [at 102 µM] (inactive),
COc1ccccc1-c1noc(-c2ccc(NCc3ccccc3)c([N+](=O)[O-])c2)n1,9.56% (inactive),
NC(=O)c1ccc(Nc2ccc3c(c2)CCC3)c([N+](=O)[O-])c1,20.1% [at 102 µM] (inactive),
Cc1ccc(C)c(NC(=O)Cn2ccn(-c3ccc(F)cc3)c(=O)c2=O)c1,-3.23% (inactive),
COc1ccccc1-c1nn(Cc2ccccc2)cc1C(=O)N1CCN(c2ncccn2)CC1,21.8% [at 12.7 µM] (inactive),
COc1cc([N+](=O)[O-])cc([N+](=O)[O-])c1NC(=O)N1CCOCC1,,50.1 µM (active)
CCOc1cc(C)c(S(=O)(=O)NCc2ccccn2)cc1C,15.8% [at 102 µM] (inactive),
CCN(Cc1ccccc1)Cc1c(O)ccc2c(=O)c(-c3ccc(Cl)cc3Cl)coc12,-2.39% (inactive),
Cc1cccc(NC(=O)c2cc3c(C)nn(-c4ccccc4)c3s2)c1,-1.38% (inactive),
C=C1c2c(Cl)ccc(O)c2C(O)=C2C(=O)[C@]3(O)C(O)=C(C(N)=O)C(=O)[C@@H](N(C)C)[C@@H]3[C@@H](O)C12 (some centres not stated),,7.94 µM (active)
O=C1NC(c2ccncc2)Nc2sc3c(c21)CCCC3 (configuration not stated),,28.2 µM (active)
COC(=O)c1sccc1S(=O)(=O)N(CC(=O)Nc1ccc(C)c(F)c1)c1ccc(C)c(C)c1,17% (inactive),
O=C(CN1CCN(S(=O)(=O)c2cccc(Cl)c2)CC1)N1CCCCC1,6.11% [at 12.7 µM] (inactive),
Cc1nc2ccc(NC(=O)N3CCC(c4ccccc4)C3)cc2nc1C (configuration not stated),12.3% [at 12.7 µM] (inactive),
Cc1cccc(C)c1NC(=O)N1CC(C)OC(C)C1 (configuration not stated),16.9% [at 102 µM] (inactive),
